# Results from PubChem BioAssay (Tox21).
# Some compounds were tested as several samples or in several runs, with calls that do not always agree. Activity calls are given as the source filed them. Entries that show only a call come without a potency. Unless noted, calls follow the shape of the dose curve; as a rule, active = well fitted curve in the direction sought with a large enough effect in the repeat runs; inconclusive = weak or mixed curves; inactive = no such curve, though single readings can be large; an effect the other way counts as inactive or inconclusive. Positions of bridges follow the written chain, without caps; N, C: chain ends. Residues, ends and D or L forms follow the SMILES beside them.
# Assays:
# [1] = qHTS assay to identify small molecule antagonists of the thyroid receptor (TR) signaling pathway (AID 743065); also: nearly all actives have a fitted effect of over 55% in size; also: potency is read from the fitted curve at half-maximal effect
# How it was run: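 GH3.TRE-Luc rat pituitary cells carrying two TR response elements driving luciferase were plated for 4 h, given compound plus 1 nM T3 (final), and incubated 23.5 h at 37 C. ONE-Glo luminescence measured reporter inhibition; CellTiter-Fluor fluorescence tracked cytotoxicity.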
# [2] = biological target: Estrogen receptor (Homo sapiens) (UniProt P03372); experiment: qHTS assay to identify small molecule antagonists of the estrogen receptor alpha (ER-alpha) signaling pathway (AID 743069; active = well fitted curve in the direction sought with a large enough effect in the signal ratio in the repeat runs, not every such curve was filed as active; inconclusive = weak or mixed curves, or effect the other way; inactive = no such curve, though single readings can be large or run the other way; the % refers to the signal ratio; also: potency is read from the fitted curve at half-maximal effect)
# How it was run: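 Screening used a UAS-driven beta-lactamase reporter integrated into HEK293 cells expressing ER-alpha, stimulated with 17beta-estradiol alongside test compounds over 18 hr at 37C; signal came from LiveBLAzer B/G FRET fluorescence.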
# [3] = biological target: Estrogen receptor (Homo sapiens) (UniProt P03372); experiment: qHTS assay to identify small molecule agonists of the estrogen receptor alpha (ER-alpha) signaling pathway (AID 743075; calls by dose curve; also: potency is read from the fitted curve at half-maximal effect)
# [4] = qHTS assay to identify small molecule antagonists of the estrogen receptor alpha (ER-alpha) signaling pathway using the BG1 cell line (AID 743080; calls by dose curve; also: nearly all actives have a fitted effect of over 25% in size; also: potency is read from the fitted curve at half-maximal effect)
# How it was run: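 Antagonist mode: compounds in DMSO were pinned onto BG1-Luc-4E2 cells alongside 17beta-estradiol agonist, incubated 21.5 h, and ERE-driven luciferase measured with ONE-Glo. Cytotoxicity was multiplexed using CellTiter-Fluor fluorescence.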
# [5] = qHTS assay to identify small molecule antagonists of the estrogen receptor alpha (ER-alpha) signaling pathway using the BG1 cell line - cell viability counter screen (AID 743081);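 also: compound given together with 17beta-estradiol as the ER stimulus; nearly all actives have a fitted effect of over 45% in size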
# [6] = biological target: Aromatase (Homo sapiens) (UniProt P11511); experiment: qHTS assay to identify aromatase inhibitors (AID 743083); also: nearly all actives have a fitted effect of over 55% in size; also: potency is read from the fitted curve at half-maximal effect
# [7] = qHTS assay to identify aromatase inhibitors - cell viability counter screen (AID 743084);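 also: cells stimulated with testosterone during compound exposure; nearly all actives have a fitted effect of over 55% in size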
# [8] = biological target: Aryl hydrocarbon receptor (Homo sapiens) (UniProt P35869); experiment: qHTS assay to identify small molecule that activate the aryl hydrocarbon receptor (AhR) signaling pathway (AID 743085);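 also: HG2L7.5c1 human HepG2 liver cells with stably integrated DRE-driven firefly reporter; nearly all actives have a fitted effect of over 15% in size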
# How it was run: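 HepG2 cells (HG2L7.5c1) stably carrying a firefly luciferase reporter driven by 20 dioxin responsive elements were exposed to compound for 24 h at 37C after a 5 h settling period; luminescence rise (ONE-Glo) indicated activation.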
# [9] = qHTS assay to identify small molecule that activate the aryl hydrocarbon receptor (AhR) signaling pathway - cell viability counter screen (AID 743086);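 also: HepG2 liver cells carrying the AhR DRE luciferase reporter; nearly all actives have a fitted effect of over 45% in size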
# How it was run: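 HepG2-AhR-luc (HG2L7.5c1) cells, 4000/well, were preincubated 5 h at 37C, exposed to compound in qHTS format for 24 hr at 37C, then given CellTiter-Fluor for 30 min; viability was read as fluorescence in the reporter wells.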
# [10] = biological target: Peroxisome proliferator-activated receptor gamma (Homo sapiens) (UniProt P37231); experiment: qHTS assay to identify small molecule agonists of the peroxisome proliferator-activated receptor gamma (PPARg) signaling pathway (AID 743094; active = well fitted activation curve with a large enough effect in the signal ratio in the repeat runs, not every such curve was filed as active; inconclusive = weak or mixed curves, or effect the other way; inactive = no such curve, though single readings can be large or run the other way; the % refers to the signal ratio)
# How it was run: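 HEK293H PPARg-bla cells, 5 h settle at 37C/5% CO2; compound (DMSO) 17 h, 37C; B/G FRET substrate 1 h RT; fluorescence intensity read-out. qHTS format.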
# [11] = qHTS assay to identify small molecule phospholipidosis (PLD) inducers (AID 1259344; active = well fitted curve in the direction sought with a large enough effect; inconclusive = small, poorly fitted or top-dose-only effect, or another doubt; inactive = no such curve, though single readings can be large; an effect the other way counts as inactive or inconclusive)
# How it was run: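 Cells (HepG2, 900 per well) attach for 4 h, receive LipidTOX Red and compound together, incubate 24 h at 37 C, are fixed 30 min with paraformaldehyde/Hoechst, then imaged at one site per well.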
# [12] = system: thyroid hormone receptor (rat, GH3 cells); experiment: qHTS assay to identify small molecule agonists of the thyroid receptor (TR) signaling pathway (AID 743066; calls by dose curve)
# [13] = qHTS assay to identify small molecule antagonists of the estrogen receptor alpha (ER-alpha) signaling pathway - cell viability counter screen (AID 743074; calls by dose curve; also: nearly all actives have a fitted effect of over 45% in size)
# [14] = biological target: Estrogen receptor (Homo sapiens) (UniProt P03372); experiment: qHTS assay to identify small molecule agonists of the estrogen receptor alpha (ER-alpha) signaling pathway using the BG1 cell line (AID 743079); conditions: BG1Luc4E2 cells, ERE-luciferase agonist, 22 h; activation: at 70.3 µM (top of the series); also: nearly all actives have a fitted effect of over 20% in size; also: potency is read from the fitted curve at half-maximal effect
# [15] = qHTS assay to identify small molecule antagonists of the thyroid receptor (TR) signaling pathway - cell viability counter screen (AID 743064); also: nearly all actives have a fitted effect of over 50% in size
# How it was run: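 GH3.TRE-Luc rat pituitary cells carrying a TRE-luciferase reporter were treated with compound plus 1 nM T3 (final) for 23.5 h at 37 °C. Viability was then read in the same wells by CellTiter-Fluor fluorescence after a further 30 min.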
# Aromatase (Homo sapiens), sequence (P11511 whole entry, looked up): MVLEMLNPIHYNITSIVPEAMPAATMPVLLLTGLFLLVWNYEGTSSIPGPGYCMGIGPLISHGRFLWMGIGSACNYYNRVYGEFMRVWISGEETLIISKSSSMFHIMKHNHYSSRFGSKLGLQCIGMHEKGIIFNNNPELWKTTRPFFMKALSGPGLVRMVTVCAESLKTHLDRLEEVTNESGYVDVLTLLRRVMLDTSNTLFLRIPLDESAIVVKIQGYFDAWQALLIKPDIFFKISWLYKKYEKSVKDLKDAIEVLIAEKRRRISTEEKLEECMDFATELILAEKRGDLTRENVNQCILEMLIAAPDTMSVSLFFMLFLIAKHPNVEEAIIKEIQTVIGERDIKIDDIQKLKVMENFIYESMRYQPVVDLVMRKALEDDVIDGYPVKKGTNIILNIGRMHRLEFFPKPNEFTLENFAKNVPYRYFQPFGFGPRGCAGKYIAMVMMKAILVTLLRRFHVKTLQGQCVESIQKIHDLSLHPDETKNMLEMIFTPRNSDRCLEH
# Aryl hydrocarbon receptor (Homo sapiens), sequence (P35869 whole entry, looked up): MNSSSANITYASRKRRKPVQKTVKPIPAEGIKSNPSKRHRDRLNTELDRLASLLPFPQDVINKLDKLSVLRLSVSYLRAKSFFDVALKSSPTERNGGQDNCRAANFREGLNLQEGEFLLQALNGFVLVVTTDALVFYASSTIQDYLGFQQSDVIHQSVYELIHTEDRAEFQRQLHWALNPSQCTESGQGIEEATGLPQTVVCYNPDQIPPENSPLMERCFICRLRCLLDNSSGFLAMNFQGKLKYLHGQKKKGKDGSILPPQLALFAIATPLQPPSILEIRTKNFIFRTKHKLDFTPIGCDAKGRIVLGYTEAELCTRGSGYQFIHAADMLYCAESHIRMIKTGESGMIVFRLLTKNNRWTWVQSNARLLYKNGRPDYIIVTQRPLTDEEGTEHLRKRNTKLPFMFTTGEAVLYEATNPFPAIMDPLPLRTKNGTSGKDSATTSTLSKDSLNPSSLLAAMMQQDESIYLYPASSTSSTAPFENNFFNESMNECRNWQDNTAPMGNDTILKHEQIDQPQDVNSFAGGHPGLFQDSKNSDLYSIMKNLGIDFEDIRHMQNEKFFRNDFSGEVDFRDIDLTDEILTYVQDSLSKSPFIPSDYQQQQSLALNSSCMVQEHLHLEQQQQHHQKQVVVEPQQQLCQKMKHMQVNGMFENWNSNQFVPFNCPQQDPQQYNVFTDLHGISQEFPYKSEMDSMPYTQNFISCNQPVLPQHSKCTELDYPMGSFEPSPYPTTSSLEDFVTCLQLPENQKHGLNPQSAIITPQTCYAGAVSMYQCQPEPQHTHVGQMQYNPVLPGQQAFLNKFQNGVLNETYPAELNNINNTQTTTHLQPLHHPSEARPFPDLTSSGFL
# Peroxisome proliferator-activated receptor gamma (Homo sapiens), sequence (P37231 whole entry, looked up): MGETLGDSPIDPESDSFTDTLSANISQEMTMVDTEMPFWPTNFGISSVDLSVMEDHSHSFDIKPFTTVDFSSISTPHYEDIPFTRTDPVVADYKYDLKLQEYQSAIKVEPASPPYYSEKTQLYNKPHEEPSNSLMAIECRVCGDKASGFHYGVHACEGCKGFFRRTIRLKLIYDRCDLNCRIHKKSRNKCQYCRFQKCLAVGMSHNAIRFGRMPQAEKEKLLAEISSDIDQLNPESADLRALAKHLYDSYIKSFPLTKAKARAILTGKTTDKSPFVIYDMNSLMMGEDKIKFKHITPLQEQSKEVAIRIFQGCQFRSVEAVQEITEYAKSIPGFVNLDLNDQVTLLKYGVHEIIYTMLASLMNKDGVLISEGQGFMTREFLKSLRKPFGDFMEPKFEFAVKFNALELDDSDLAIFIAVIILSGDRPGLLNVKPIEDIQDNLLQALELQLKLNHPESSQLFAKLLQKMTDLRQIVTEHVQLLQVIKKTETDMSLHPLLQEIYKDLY
# Estrogen receptor (Homo sapiens), sequence (P03372 whole entry, looked up): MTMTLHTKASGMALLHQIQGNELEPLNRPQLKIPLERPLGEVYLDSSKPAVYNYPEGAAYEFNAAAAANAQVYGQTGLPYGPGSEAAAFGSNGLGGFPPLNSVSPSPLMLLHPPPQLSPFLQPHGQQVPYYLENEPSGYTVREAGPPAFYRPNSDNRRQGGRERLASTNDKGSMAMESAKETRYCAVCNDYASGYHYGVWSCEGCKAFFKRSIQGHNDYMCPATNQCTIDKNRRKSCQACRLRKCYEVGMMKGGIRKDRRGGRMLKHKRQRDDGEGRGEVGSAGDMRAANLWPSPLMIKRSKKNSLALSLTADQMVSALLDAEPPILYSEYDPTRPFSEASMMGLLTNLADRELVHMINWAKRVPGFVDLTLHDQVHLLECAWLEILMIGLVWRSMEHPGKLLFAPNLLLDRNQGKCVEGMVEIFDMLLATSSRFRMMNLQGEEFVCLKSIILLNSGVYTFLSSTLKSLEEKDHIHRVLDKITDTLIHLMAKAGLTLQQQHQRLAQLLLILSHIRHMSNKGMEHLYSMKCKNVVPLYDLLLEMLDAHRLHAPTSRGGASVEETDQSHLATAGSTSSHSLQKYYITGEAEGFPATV
Structure (SMILES),Potency [1],Potency [2],Potency [3],Potency [4],Potency [5],Potency [6],Potency [7],Potency [8],Potency [9],Potency [10],Potency [11],Potency [12],Potency [13],activation [14],Potency [14],Potency [15],PLD induction [11]
C[C@H](/C=C/[C@H](C)C(C)(C)O)[C@H]1CC[C@H]2/C(=C/C=C3C[C@@H](O)C[C@H](O)C3)CCC[C@]12C,16.8 µM (active),23.9 µM [inconclusive] (active),inactive,29.8 µM (active),inactive,inactive,inactive,inactive,inactive,inactive,inactive,,,,,,
CCC(=O)Oc1ccc2c(c1)CC[C@@H]1[C@@H]2CC[C@]2(C)[C@@H](OC(=O)CC)CC[C@@H]12,inactive,,,inactive,inactive,,inactive,inactive,,inactive,inactive,inactive,inactive,99.5% (active),,,
O=S(O)CNc1ccc(S(=O)(=O)c2ccc(NCS(=O)O)cc2)cc1,inactive,inactive,inactive,inactive,inactive,inactive,inactive,inactive,inactive,inactive,inactive,inactive,inactive,,inactive,,
CCCCCCC(=O)O[C@H]1CC[C@H]2[C@@H]3CCc4cc(O)ccc4[C@H]3CC[C@]12C,21.1 µM (active),,0.0007 µM [inconclusive] (active),,inactive,inactive,inactive,inactive,inactive,,inactive,,,66.1% (active),,,
CCCCOC(=O)C(=O)Nc1cccc(-c2nn[nH]n2)c1,,,inactive,inactive,,inactive,inactive,inactive,inactive,inactive,inactive,,inactive,,inactive,inactive,
CCCN(CC)C(CC)C(=O)Nc1c(C)cccc1C (stereo unspecified),inactive,,inactive,inactive,,inactive,inactive,inactive,inactive,inactive,inactive,inactive,inactive,,inactive,,
CC1(C)C2CC[C@]3(C)[C@H](C(=O)C=C4[C@@H]5C[C@@](C)(C(=O)O)CC[C@]5(C)CC[C@]43C)[C@@]2(C)CC[C@@H]1O[C@H]1O[C@H](C(=O)O)[C@@H](O)[C@H](O)[C@H]1O[C@@H]1O[C@H](C(=O)O)[C@@H](O)[C@H](O)[C@H]1O (stereo partly specified),,,,,inactive,inactive,inactive,inactive,inactive,,,inactive,inactive,,,inactive,0.435% [at 7.66 µM] (inactive)
CCCCCCCCCCCCCCCCSCC(COC)COP(=O)([O-])OCC[N+](C)(C)C (stereo unspecified),18.8 µM (active),21.3 µM [inhibitor] (active),inactive,inactive,inactive,,inactive,inactive,,inactive,inactive,,inactive,,inactive,,
NC[C@@H]1O[C@H](O[C@H]2[C@@H](O)[C@H](O[C@@H]3[C@@H](O)[C@H](N)C[C@H](N)[C@H]3O[C@H]3O[C@H](CO)[C@@H](O)[C@H](O)[C@H]3N)O[C@@H]2CO)[C@H](N)[C@@H](O)[C@@H]1O,,inactive,inactive,inactive,inactive,inactive,inactive,inactive,inactive,inactive,inactive,,inactive,,26.6 µM (active),inactive,
NCCC[C@H](N)C(=O)O,inactive,inactive,inactive,inactive,,inactive,inactive,inactive,inactive,inactive,inactive,inactive,,,inactive,,
CC1=C(C(=O)OCCN(Cc2ccccc2)c2ccccc2)C(c2cccc([N+](=O)[O-])c2)C(P2(=O)OCC(C)(C)CO2)=C(C)N1 (stereo unspecified),13.3 µM (active),,inactive,inactive,inactive,,,,,,,inactive,inactive,,inactive,,-1.08% [at 7.66 µM] (inactive)
CCCCCC(O)/C=C/C=O (stereo unspecified),inactive,,,,inactive,inactive,inactive,inactive,inactive,inactive,inactive,inactive,,,,,
COc1cc2[nH]c(C)c(CCN3CCN(c4ccccc4)CC3)c2cc1OC,,inactive,inactive,inactive,inactive,inactive,,inactive,,inactive,inactive,inactive,inactive,,inactive,,
Cc1onc(-c2ccccc2)c1C(=O)N[C@@H]1C(=O)N2[C@@H]1SC(C)(C)[C@@H]2C(=O)O,inactive,inactive,inactive,inactive,inactive,inactive,inactive,inactive,inactive,,,inactive,,,inactive,,-3.09% [at 7.66 µM] (inactive)
NC(=O)C[C@@H](N)C(=O)O,,,,,,inactive,inactive,inactive,,,inactive,inactive,inactive,,,inactive,
Cn1nnnc1SCC1=C(C(=O)O)N2C(=O)[C@@H](NC(=O)[C@H](O)c3ccccc3)[C@H]2SC1,inactive,,inactive,inactive,inactive,inactive,inactive,,inactive,inactive,inactive,inactive,inactive,,inactive,,

Structure (SMILES),Potency [1],Potency [2],Potency [3],Potency [4],Potency [5],Potency [6],Potency [7],Potency [8],Potency [9],Potency [10],Potency [11],Potency [12],Potency [13],activation [14],Potency [14],Potency [15],PLD induction [11]
O=[N+]([O-])c1ccc(Oc2ccc(N=C=S)cc2)cc1,29.8 µM (active),0.848 µM [inconclusive] (active),inactive,,,26.6 µM (active),inactive,inactive,,,inactive,inactive,inactive,,,,
CC(C(=O)O)c1ccc(C2CCCCC2)c2ccccc12 (stereo unspecified),,inactive,inactive,inactive,inactive,,inactive,inactive,inactive,,,inactive,inactive,,inactive,,0.703% [at 7.66 µM] (inactive)
CCOC(=O)COc1ccc2c(C)c(CCN(CC)CC)c(=O)oc2c1,inactive,inactive,inactive,inactive,inactive,inactive,inactive,inactive,inactive,,,inactive,,,inactive,,-3.34% [at 7.66 µM] (inactive)
O=C(Cn1c(=O)sc2ccc(Cl)cc21)N1CCN(CCO)CC1,,,,,inactive,inactive,inactive,,inactive,inactive,,,inactive,,,inactive,3.19% [at 7.66 µM] (inactive)
C/C(=C(\CCOC(=O)c1ccccc1)SS/C(CCOC(=O)c1ccccc1)=C(/C)N(C=O)Cc1cnc(C)nc1N)N(C=O)Cc1cnc(C)nc1N,23.7 µM (active),,inactive,inactive,inactive,inactive,inactive,inactive,inactive,inactive,inactive,inactive,inactive,,,,
CC#CCC(C)[C@H](O)/C=C/[C@@H]1[C@H]2c3cccc(CCCC(=O)O)c3O[C@H]2C[C@H]1O (stereo partly specified),inactive,,,,inactive,inactive,inactive,inactive,inactive,,inactive,inactive,inactive,,26.6 µM (active),,
c1cnc2cc3c(cc2n1)[C@@H]1CNC[C@H]3C1,inactive,inactive,inactive,inactive,inactive,inactive,inactive,inactive,,inactive,inactive,inactive,inactive,,inactive,,
CC(C)(C)NC(=O)[C@H]1CC[C@H]2[C@@H]3CC=C4C=C(C(=O)O)CC[C@]4(C)[C@H]3CC[C@]12C,inactive,inactive,inactive,inactive,,inactive,inactive,inactive,inactive,,inactive,inactive,,,inactive,,
C=C[C@]1(C)C[C@@H](OC(=O)CO)[C@]2(C)[C@H](C)CC[C@]3(CCC(=O)[C@H]32)[C@@H](C)[C@@H]1O,,inactive,inactive,inactive,,inactive,inactive,,inactive,inactive,inactive,,,,inactive,inactive,
NCCCC[C@H](NC(=O)[C@@H]1CCCN1C(=O)[C@@H]1CSSC[C@H](NC(=O)CNC(=O)CNC(=O)CN)C(=O)N[C@@H](Cc2ccc(O)cc2)C(=O)N[C@@H](Cc2ccccc2)C(=O)N[C@@H](CCC(N)=O)C(=O)N[C@@H](CC(N)=O)C(=O)N1)C(=O)NCC(N)=O (H-GGGCYFQNCPKG-NH2; disulfide 4-9),inactive,,,,,inactive,inactive,inactive,inactive,inactive,inactive,inactive,inactive,,,,
COc1cc([C@@H]2c3cc4c(cc3C(O[C@@H]3O[C@@H]5CO[C@@H](C)O[C@H]5[C@H](O)[C@H]3O)C3COC(=O)[C@@H]32)OCO4)cc(OC)c1OP(=O)(O)O (stereo partly specified),11.9 µM (active),inactive,inactive,inactive,,inactive,inactive,,inactive,inactive,,inactive,,,11.9 µM (active) and inactive,,0.0559% [at 1.53 µM] (inactive)
O=C(Nc1ccc(/C=C/c2ccc(NC(=O)c3cc(S(=O)(=O)O)c4cccnc4c3O)cc2S(=O)(=O)O)c(S(=O)(=O)O)c1)c1cc(S(=O)(=O)O)c2cccnc2c1O,,inactive,inactive,inactive,inactive,inactive,,inactive,inactive,inactive,,inactive,inactive,,inactive,,-0.0305% [at 7.66 µM] (inactive)
Cc1ccc(/C(=C\CN2CCCC2)c2cccc(/C=C/C(=O)O)n2)cc1,inactive,,,,inactive,,,,inactive,,inactive,inactive,inactive,,,,
O.O=C([O-])CC([S-])C(=O)[O-].[Au+].[Na+].[Na+] (stereo unspecified),,inactive,inactive,inactive,inactive,inactive,inactive,,,,inactive,inactive,inactive,,inactive,,
CC(C)(C)CC(=O)OCC(=O)[C@@]12OC(C)(C)O[C@@H]1C[C@H]1[C@@H]3CCC4=CC(=O)C=C[C@]4(C)[C@@]3(F)[C@@H](O)C[C@@]12C,inactive,,,,,inactive,inactive,,inactive,inactive,inactive,inactive,inactive,,inactive,,
CC1(C)S[C@@H]2[C@H](NC(=O)Cc3ccccc3)C(=O)N2[C@H]1C(=O)O,,,inactive,inactive,inactive,inactive,inactive,inactive,inactive,inactive,inactive,,inactive,,inactive,inactive,
